# Reference: the supplement of paper PMC9925115
# ± gives the uncertainty stated by the source.
# Tested on: FLX1
# Assay: cell viability z-score within plate (CellTiter-Glo), mean of 3 biological replicates; higher = higher viability relative to plate (less growth inhibition)
# Settings: 2 µM; time (hr): 120
# Description: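 FLX1 fibrolamellar carcinoma cells (DNAJB1-PRKACA fusion), 600 cells/well in 384-well plates, treated with a Selleck kinase inhibitor library (L1200) at 2 uM for 5 days (120 hr); viability by CellTiter-Glo. A z-score was computed within each plate and averaged over three biological replicates.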
row,SMILES,cell viability z-score within plate
1,CCN1CCN(C(=O)Cc2ccc(Nc3ncc(F)c(Nc4ccc(C(=O)Nc5ccccc5Cl)cc4)n3)cc2)CC1 [Aurora A Inhibitor I],-0.367 ± 0.29
2,CC(C)(C)c1cc(C=C(C#N)C#N)cc(C(C)(C)C)c1O [Tyrphostin 9],0.448 ± 0.24
3,O=c1[nH]c2ccc(Cl)cc2c(N[C@@H]2CN3CCC2CC3)c1-c1nc2ccccc2[nH]1,0.562 ± 0.43
4,Cn1cc(C2=C(c3cn(C4CCN(Cc5ccccn5)CC4)c4ccccc34)C(=O)NC2=O)c2ccccc21,-2.47 ± 0.57
5,Cc1ccccc1-n1c(Cn2ncc3c(N)ncnc32)nc2cccc(C)c2c1=O,0.16 ± 0.68
6,CC(C)(C)c1cc(C=C(C#N)C#N)cc(Br)c1O,-0.784 ± 0.7
